CHX counter: Cycloheximide Counterscreen for Small Molecule Inhibitors of Shiga Toxin; cell reporter, cycloheximide protein synthesis inhibition counterscreen; max response, %; hit rate 12% among 300,000; AID 2314, 2010; in the data active = max response mostly above about 13%, no sharp cut-off; inactive = mostly below about 14%; note: read at 38.3 µM for the half of the compounds with a filed dose; 0% is about no effect
HCV inhibitor: qHTS Assay for Inhibitors of Hepatitis C Virus (HCV). Huh7.5.1 HCVcc-Cre infection, luciferase reporter, 44 h. Potency, µM (series often up to 41.8 µM), for inactives: at the highest dose activity change, negative = inhibition, hits mostly inhibitors. hit rate 3.4% among 340,000; note: potency is the fitted concentration of half-maximal effect; % is set by controls: 0 for no effect and ±100 for the full control effect
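Cells (1,000/well) were plated 4 h before compound, then infected with HCVcc-Cre virus (~0.5 moi). After 44 h further culture, infection was read as luciferase luminescence following a 15 min substrate incubation at room temperature.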
HCMV inh: qHTS Assay for inhibitors of the human cytomegalovirus (HCMV). hit rate 4.5% among 410,000. HFF cells, HCMV-luciferase reporter, 72 h; active compounds read low. activity change, negative = inhibition, % at 57.5 µM; in the data active = activity change below about -60%; inconclusive = no clear call, values can overlap the other calls; inactive = above about -39%; note: % is set by controls: 0 for no effect and ±100 for the full control effect
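Compounds were evaluated in HFFs infected with an HCMV luciferase reporter virus (MOI 1 PFU/cell). Luciferase in lysates collected 72 h post infection served as the replication measure.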
Pf growth 96h: Primary qHTS for delayed death inhibitors of the malarial parasite plastid, 96 hour incubation; P. falciparum luciferase reporter growth, 96 h; Potency, µM (series often up to 28.7 µM), for inactives: top-dose activity change, negative = inhibition, most hits filed as inhibitors; hit rate 6.9% among 320,000; note: potency is the fitted concentration of half-maximal effect; % is set by controls: 0 for no effect and ±100 for the full control effect
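Delayed-death screen, second-generation endpoint: infected erythrocytes, 2% hematocrit, 0.05% parasitemia final; 96 hours at 37 C, 5% CO2; luciferase detection reagent; luminescence decrease equals reduced growth.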
Pf growth 48h: Primary qHTS for delayed death inhibitors of the malarial parasite plastid, 48 hour incubation; P. falciparum luciferase growth in erythrocytes, 48 h; Potency, µM (doses to about 28.7 µM), for inactives: at the top dose activity change, negative = inhibition, most hits filed as inhibitors; hit rate 5.9% among 310,000; AID 504832, 2011; note: potency is the fitted concentration of half-maximal effect; % is set by controls: 0 for no effect and ±100 for the full control effect
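Compounds are pin-transferred into medium, infected erythrocytes (2% hematocrit, 0.1% parasitemia final) are added, and plates sit one parasite generation at 37 C in 5% CO2. Detection reagent is then added and luminescence measured.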
Shiga inhibitor: A qHTS for Small Molecule Inhibitors of Shiga Toxin. hit rate 9.2% among 290,000. Vero cells, Shiga toxin protein synthesis inhibition reporter. AID 2315, 2010. inhibition, % at 38.7 µM; in the data active = inhibition mostly above about 28%, no sharp cut-off; inactive = mostly below about 43%; note: 0% is about no effect
* = called active by the depositor; ? = inconclusive; · = no result given; + = active, no number. Hits are enriched below; roughly 21% of the tested compounds scored in any of these assays. Unless noted, calls come from the whole dose curve; as a rule, active = well fitted inhibition curve with a large enough effect; inconclusive = small, poorly fitted or top-dose-only effect, or another doubt; inactive = no such curve, though single readings can be large or run the other way.

SMILES | CHX counter | HCV inhibitor | HCMV inh | Pf growth 96h | Pf growth 48h | Shiga inhibitor
O=C(Nc1ccccc1)C(Cl)C(=O)c1ccccc1 (configuration not stated) | 36.1* | 4.3% | 54.3 | -18.0% | 1.3% | ·
COc1ccc(-c2nc3ccccc3n3c(-c4ccccc4)c4c(=O)n(C)c(=O)n(C)c4c23)cc1 | · | · | 4.2 | · | · | ·
COC(=O)c1ccc(CSc2nc3ccncc3n2Cc2ccc(F)cc2)cc1 | · | · | 84.6 | · | · | ·
COc1ccc(N2CCN(C(=O)CSc3nnnn3-c3ccc4c(c3)OCCO4)CC2)cc1 | -3.0 | 7.94µM* | ? | · | ? | -12.9
CCOC(=O)C1(Cc2cccc(OC)c2)CCCN(C(=O)c2cc(C)on2)C1 (configuration not stated) | 37.4* | · | 67.0 | 6.57µM* | -15.5% | 91.8*
CC(C)N(C(=O)CS(=O)(=O)c1ccc(Cl)c(Cl)c1)C(C)C | -0.9 | 6.6% | -38.9 | 0.4% | -10.1% | -7.4
Cc1ccc(CNC(=O)CCC2CCCN(Cc3cccc4cccnc34)C2)o1 (configuration not stated) | 4.6 | -17.4% | 94.1 | ? | 22.3% | -5.7
CC(C)CN(C(=O)C1CCCO1)C1CCS(=O)(=O)C1 (configuration not stated) | · | 6.7% | -13.3 | 23.3% | 8.9% | ·
CC(C)Cc1nn2c(N)c(/C=C3\C=Nc4ccccc43)c(=O)nc2s1 | 2.6 | -4.6% | -35.2 | ? | ? | -5.8
N=C1C(c2nc3ccccc3s2)=C(O)CN1Cc1ccco1 | 26.0* | ? | -32.1 | · | 85.3% | 66.9*
CCOc1cc(/C=N/NC(=O)c2cccnc2)ccc1OC(=O)c1ccco1 | 5.3 | 16.7% | 5.3 | 2.5% | 8.1% | -12.6
O=[N+]([O-])c1ccc(O)c(C=Nc2ccc3c(c2)OCO3)c1 | 23.6* | -4.8% | 146.7 | 21.5% | 10.2% | 16.1*
CC(CCl)n1c(=O)c2ccccc2n1C(=O)c1ccccc1 (configuration not stated) | · | · | -6.6 | · | · | ·
CCN(C(=O)c1ccc(N2CC3CC(C2)c2cccc(=O)n2C3)c(NC(=O)c2ccncc2)c1)c1cccc(C)c1 (configuration not stated) | -2.0 | 15.0% | -74.5* | -0.4% | ? | -8.1
O=C(CSc1nnc(-c2cccs2)o1)Nc1cccc(C(F)(F)F)c1 | · | · | 23.9 | · | · | ·
COc1ccc(OC)c(S(=O)(=O)N2CCN(CC(O)COc3ccccc3)CC2)c1 (configuration not stated) | -6.8 | -27.0% | 9.9 | ? | -9.5% | -19.1
CC(Nc1cc(N2CCN(S(=O)(=O)N(C)C)CC2)ccc1[N+](=O)[O-])c1ccccc1 (configuration not stated) | 2.2 | -19.0% | 12.7 | 182.3% | 14.7µM* | 2.4
CC(OC(=O)c1cc2sccc2n1C)C(=O)NC(C)(C)C (configuration not stated) | -1.5 | 10µM* | -15.8 | ? | -6.7% | -3.0
Nc1cccc(Nc2ccccc2)c1 | 6.2 | 4.8% | 30.5 | ? | 22.5% | 5.5
Cc1cc(NC(=O)COC(=O)C2CC(=O)N(c3ccc(Cl)cc3)C2)no1 (configuration not stated) | -3.7 | 7.0% | 48.8 | 5.6% | 10.3% | -4.6
Cc1csc(/C(=N/OC(=O)c2ccco2)C(N)=O)n1 | 5.6 | 16.3% | -19.7 | ? | 15.0% | -4.4
COc1cccc(NC(=O)C2CCN(S(=O)(=O)c3ccc(N4CCCC4=O)cc3)CC2)c1 | · | · | -0.4 | · | · | ·
COc1cc(O)c(C(CC(=O)N2CCOCC2)c2ccc3c(c2)OCO3)c(OC)c1 (configuration not stated) | -1.4 | 11.2µM* | ? | 17.3% | ? | -2.7
COc1cccc(N(CC(=O)N2CCCC2)S(C)(=O)=O)c1 | -3.1 | -2.4% | -3.3 | ? | 20.7% | ·
Cn1c(-c2cccnc2)cc2cnc(Nc3ccc(OC(F)(F)F)cc3)cc21 | · | · | -60.0* | · | · | ·
SMILES | CHX counter | HCV inhibitor | HCMV inh | Pf growth 96h | Pf growth 48h | Shiga inhibitor
CCN(Cc1ccc(OC)c(F)c1)C(=O)/C=C/c1ccc(S(=O)(=O)N2CCOCC2)cc1 | · | ? | -4.9 | 9.28µM* | 10.4µM* | ·
CCN(CC)c1ccccc1 | · | 1.2% | -37.1 | 35.2% | 37.8% | ·
CCc1nc2ccc(C(=O)Nc3ccc(OC)c(OC)c3)cn2c1N(C)Cc1cccs1 | · | · | -79.0* | · | · | ·
COC(CNC(=O)c1ccc2nc3ccccc3c(=O)n2c1)OC | 10.2 | 20.1% | ? | 30.7% | 18.1% | 3.7
CN(C)c1ccc(NC(=O)c2ccc3nsnc3c2)cc1 | 46.1* | -8.6% | 25.5 | 194.7% | 149.3% | 160.0*
NC(=O)c1ccsc1NC(=O)COC(=O)C1CC2CCCC(C1)C2=O (configuration not stated) | 14.0* | 24.3% | 0.0 | 10.9% | -0.4% | 4.5
CC(C)CC(=O)Nc1c2c(nn1-c1ccc(F)cc1)CS(=O)C2 (configuration not stated) | 24.4* | 20.8% | 0.0 | 22.0% | ? | 19.5
C#CCOCCOCCOCCNc1nc(N2CCN(C(=O)C([C@@H](C)CC)n3cc(C(N)COC(=O)C(F)(F)F)nn3)CC2)nc(N2CCN(C(=O)C([C@@H](C)CC)n3cc(C(N)CC(C)C)nn3)CC2)n1 (some centres not stated) | · | 7.1% | -6.1 | · | · | ·
Cc1ccc(Cl)c(OCC(=O)NCC(c2cccs2)N2CCOCC2)c1 (configuration not stated) | · | 12.6µM* | -67.7* | ? | ? | ·
CCN(CCCNC(=O)c1cc2cc3ccc(OC)cc3nc2s1)c1cccc(C)c1 | · | · | -68.4* | · | · | ·
COc1ccc(-n2c(SCC(=O)N3CCC(C)CC3)nc3c([nH]c4ccccc43)c2=O)cc1 | · | · | 14.7 | · | · | ·
COc1ccc(C(=O)Nc2cc3c(oc2=O)CCCC3=O)cc1 | 25.4* | 13.2% | -20.5 | 47.8% | 5.5% | 41.9
CC1CCc2nc(NC(=O)C3COc4ccccc4O3)sc2C1 (configuration not stated) | 19.4 | ? | -76.5* | 179.9% | 51.8% | 11.2
CC(C)CC(=NNC(=O)c1ccncc1)c1cc(Cl)ccc1O | · | 2.51µM* | -97.2* | · | · | ·
CC(C)C[C@H]1CN([C@@H](CC(C)C)CN2CCCC2CN2C(=S)NC[C@@H]2Cc2ccccc2)C(=S)N1CC1CCCCC1 (some centres not stated) | · | · | 11.4 | · | · | ·
Cc1cc2ccccc2nc1-c1ccccc1F | · | -11.8% | -36.7 | · | · | ·
CC(=O)c1ccc(NC(=O)c2sc3nc(N4CCOCC4)c4c(c3c2N)CCCC4)cc1 | 20.6* | -17.3% | -28.8 | -16.1% | 11.2% | 64.8*
Cc1onc(C(=O)N2CCN(C(c3ccccc3)c3ccccc3)CC2)c1[N+](=O)[O-] | -3.4 | ? | -103.2* | ? | ? | -12.0
CC(=O)Nc1ccc2c(c1)OCCO2 | 0.2 | 1.3% | -23.9 | 31.1% | 56.6% | -1.9
CCCCNc1nc2ccccc2[nH]1 | 21.8* | -23.4% | 121.9 | · | ? | 33.7
